Experimental data published in the supplement of paper PMC11732987, “Enantioselective OTUD7B fragment discovery through chemoproteomics screening and high-throughput optimisation” (Communications Chemistry, 2025).

What was measured:
Experiment in all cases: log2 ratio of Biotin-Ahx-Ub-VS probe labelling (fragment/DMSO); higher = less target engagement (more negative = stronger competition), active = hit call of the paper (q ≤ 0.05, log2 ratio ≤ -1)
Details in all cases: compound concentration: 200 uM; treatment time: 3 h
USP34 = USP34 (UniProt Q70CQ2)
Chain of USP34 (Q70CQ2 whole entry, the tested form may be a part): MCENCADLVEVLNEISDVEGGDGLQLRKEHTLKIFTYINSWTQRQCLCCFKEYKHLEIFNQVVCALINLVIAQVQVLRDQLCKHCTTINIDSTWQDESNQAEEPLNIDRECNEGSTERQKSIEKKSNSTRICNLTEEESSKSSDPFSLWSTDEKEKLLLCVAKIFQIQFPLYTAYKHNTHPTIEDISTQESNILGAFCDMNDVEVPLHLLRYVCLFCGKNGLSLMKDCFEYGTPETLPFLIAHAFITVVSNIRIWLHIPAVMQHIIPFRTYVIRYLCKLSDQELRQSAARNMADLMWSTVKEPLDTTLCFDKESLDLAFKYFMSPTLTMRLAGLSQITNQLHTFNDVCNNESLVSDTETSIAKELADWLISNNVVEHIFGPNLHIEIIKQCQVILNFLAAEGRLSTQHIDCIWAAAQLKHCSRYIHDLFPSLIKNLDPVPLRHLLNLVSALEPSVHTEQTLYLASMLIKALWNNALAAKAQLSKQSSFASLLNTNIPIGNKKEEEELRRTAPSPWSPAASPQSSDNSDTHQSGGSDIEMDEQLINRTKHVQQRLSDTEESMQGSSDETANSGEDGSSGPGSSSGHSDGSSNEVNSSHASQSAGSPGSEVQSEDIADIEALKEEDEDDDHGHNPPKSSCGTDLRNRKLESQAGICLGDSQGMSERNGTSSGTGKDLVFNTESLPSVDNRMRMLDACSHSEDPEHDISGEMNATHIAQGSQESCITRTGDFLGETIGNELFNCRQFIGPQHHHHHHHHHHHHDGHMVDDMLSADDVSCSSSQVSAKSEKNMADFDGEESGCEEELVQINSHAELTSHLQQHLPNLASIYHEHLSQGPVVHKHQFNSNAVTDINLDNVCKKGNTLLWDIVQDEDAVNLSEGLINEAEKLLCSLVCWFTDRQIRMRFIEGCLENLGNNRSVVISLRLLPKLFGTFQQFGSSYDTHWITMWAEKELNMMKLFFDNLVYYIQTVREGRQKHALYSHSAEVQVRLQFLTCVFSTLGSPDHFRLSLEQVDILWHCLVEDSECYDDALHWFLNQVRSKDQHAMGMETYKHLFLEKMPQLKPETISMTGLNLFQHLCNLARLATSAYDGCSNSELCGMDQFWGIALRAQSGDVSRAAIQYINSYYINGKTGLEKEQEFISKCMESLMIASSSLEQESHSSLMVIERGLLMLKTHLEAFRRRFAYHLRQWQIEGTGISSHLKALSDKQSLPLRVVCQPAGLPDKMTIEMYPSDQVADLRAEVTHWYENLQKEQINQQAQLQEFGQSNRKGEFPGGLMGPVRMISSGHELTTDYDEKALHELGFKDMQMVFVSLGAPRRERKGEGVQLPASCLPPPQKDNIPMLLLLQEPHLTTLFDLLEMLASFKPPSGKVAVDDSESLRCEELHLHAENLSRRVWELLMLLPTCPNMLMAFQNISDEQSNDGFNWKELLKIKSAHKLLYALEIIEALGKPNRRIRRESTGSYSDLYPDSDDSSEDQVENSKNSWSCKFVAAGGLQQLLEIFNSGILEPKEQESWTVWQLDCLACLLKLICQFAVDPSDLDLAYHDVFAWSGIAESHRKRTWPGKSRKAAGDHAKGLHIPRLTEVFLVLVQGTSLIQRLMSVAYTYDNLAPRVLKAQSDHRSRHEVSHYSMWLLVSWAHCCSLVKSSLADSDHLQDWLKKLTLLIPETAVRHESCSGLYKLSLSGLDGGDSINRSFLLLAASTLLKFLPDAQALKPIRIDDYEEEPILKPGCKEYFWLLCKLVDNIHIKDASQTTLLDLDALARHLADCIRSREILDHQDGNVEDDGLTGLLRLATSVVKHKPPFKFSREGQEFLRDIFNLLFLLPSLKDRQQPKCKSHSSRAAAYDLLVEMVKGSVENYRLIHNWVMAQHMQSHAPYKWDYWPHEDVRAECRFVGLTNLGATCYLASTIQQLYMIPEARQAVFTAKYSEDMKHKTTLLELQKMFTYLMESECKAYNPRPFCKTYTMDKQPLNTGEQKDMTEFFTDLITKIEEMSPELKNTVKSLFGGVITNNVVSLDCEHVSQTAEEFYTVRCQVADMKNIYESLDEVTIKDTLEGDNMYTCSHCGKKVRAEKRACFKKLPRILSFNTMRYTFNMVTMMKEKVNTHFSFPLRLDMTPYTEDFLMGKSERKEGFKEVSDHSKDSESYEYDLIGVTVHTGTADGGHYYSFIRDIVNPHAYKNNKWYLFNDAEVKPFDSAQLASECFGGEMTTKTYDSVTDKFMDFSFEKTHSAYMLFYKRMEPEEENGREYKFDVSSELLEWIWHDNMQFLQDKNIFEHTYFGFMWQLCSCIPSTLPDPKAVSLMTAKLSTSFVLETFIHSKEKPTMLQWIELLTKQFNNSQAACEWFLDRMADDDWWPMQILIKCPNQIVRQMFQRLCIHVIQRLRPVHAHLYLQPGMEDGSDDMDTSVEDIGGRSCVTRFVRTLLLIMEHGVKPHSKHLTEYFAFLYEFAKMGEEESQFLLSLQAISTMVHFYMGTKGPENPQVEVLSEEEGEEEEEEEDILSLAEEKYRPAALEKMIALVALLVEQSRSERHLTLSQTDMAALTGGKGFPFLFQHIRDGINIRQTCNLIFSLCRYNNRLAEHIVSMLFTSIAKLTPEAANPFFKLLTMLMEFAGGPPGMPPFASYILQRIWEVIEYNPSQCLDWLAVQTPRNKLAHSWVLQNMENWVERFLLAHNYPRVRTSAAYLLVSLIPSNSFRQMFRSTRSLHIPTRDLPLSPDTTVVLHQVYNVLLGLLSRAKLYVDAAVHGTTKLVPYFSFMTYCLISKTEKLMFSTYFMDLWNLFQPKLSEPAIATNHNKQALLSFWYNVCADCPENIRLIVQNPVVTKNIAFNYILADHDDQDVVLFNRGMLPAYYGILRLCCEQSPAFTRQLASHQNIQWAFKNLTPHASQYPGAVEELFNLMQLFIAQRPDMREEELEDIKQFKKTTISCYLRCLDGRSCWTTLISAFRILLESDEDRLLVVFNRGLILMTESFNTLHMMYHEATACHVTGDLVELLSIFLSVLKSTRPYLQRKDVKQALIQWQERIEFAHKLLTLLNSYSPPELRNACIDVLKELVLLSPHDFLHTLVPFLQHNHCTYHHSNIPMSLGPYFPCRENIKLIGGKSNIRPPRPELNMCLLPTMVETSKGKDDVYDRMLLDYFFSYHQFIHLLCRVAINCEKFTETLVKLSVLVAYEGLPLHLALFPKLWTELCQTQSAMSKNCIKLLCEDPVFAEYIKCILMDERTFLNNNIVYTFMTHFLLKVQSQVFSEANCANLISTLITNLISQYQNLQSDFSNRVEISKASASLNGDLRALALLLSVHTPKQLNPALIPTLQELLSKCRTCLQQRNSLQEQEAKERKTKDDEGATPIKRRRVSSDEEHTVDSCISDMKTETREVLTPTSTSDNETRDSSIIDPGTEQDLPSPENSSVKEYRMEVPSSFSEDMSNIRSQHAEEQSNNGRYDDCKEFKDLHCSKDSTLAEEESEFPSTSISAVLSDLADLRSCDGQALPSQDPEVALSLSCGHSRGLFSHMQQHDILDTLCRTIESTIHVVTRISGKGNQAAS
Summary of the method: (§1)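 The table lists average log2 ratios of fragment over vehicle, from an unpaired t-test on global-median-normalised Spectronaut label-free quantities. Proteins with ≥2 unique peptides were used. Samples were HEK293T lysate (495 µg) treated in triplicate with fragment at 200 µM or vehicle for 3 h, then with Biotin-Ahx-Ub-VS (0.5 µM final) for 1 h, with labelled DUBs NeutrAvidin-enriched and run by diaPASEF LC-MS/MS.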

USP36 = target: T1, USP36 (UniProt Q9P275)
T1 sequence (whole entry): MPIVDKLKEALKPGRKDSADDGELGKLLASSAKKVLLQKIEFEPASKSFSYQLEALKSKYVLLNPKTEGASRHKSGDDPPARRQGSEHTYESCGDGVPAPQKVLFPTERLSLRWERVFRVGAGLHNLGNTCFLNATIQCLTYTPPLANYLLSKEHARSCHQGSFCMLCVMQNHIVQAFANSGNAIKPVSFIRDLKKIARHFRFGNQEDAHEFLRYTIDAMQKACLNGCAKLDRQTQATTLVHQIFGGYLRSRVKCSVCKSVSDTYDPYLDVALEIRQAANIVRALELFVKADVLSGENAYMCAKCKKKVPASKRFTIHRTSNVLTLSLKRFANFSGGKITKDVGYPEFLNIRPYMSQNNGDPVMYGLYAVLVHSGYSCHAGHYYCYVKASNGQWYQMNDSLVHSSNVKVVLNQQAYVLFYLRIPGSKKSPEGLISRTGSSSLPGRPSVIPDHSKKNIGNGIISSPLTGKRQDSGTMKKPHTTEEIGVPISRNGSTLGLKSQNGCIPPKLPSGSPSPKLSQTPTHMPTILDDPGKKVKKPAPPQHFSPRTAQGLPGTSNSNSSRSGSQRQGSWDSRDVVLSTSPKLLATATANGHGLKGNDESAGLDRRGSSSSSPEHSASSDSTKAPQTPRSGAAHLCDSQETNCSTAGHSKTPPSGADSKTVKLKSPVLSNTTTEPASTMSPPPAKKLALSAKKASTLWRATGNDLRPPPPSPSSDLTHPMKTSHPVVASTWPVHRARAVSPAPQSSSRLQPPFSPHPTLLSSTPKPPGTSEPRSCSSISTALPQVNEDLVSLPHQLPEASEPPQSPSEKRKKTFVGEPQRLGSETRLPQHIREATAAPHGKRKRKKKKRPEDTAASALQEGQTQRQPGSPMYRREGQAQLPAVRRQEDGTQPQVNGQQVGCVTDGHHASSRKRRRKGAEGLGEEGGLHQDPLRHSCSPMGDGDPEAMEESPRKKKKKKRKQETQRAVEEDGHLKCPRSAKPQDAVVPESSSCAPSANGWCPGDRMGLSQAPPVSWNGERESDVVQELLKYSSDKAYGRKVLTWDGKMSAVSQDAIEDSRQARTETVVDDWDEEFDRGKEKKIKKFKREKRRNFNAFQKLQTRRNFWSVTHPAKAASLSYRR
Summary of the method: as §1

USP38 = target: T2, USP38 (UniProt Q8NB14)
T2 sequence (whole entry): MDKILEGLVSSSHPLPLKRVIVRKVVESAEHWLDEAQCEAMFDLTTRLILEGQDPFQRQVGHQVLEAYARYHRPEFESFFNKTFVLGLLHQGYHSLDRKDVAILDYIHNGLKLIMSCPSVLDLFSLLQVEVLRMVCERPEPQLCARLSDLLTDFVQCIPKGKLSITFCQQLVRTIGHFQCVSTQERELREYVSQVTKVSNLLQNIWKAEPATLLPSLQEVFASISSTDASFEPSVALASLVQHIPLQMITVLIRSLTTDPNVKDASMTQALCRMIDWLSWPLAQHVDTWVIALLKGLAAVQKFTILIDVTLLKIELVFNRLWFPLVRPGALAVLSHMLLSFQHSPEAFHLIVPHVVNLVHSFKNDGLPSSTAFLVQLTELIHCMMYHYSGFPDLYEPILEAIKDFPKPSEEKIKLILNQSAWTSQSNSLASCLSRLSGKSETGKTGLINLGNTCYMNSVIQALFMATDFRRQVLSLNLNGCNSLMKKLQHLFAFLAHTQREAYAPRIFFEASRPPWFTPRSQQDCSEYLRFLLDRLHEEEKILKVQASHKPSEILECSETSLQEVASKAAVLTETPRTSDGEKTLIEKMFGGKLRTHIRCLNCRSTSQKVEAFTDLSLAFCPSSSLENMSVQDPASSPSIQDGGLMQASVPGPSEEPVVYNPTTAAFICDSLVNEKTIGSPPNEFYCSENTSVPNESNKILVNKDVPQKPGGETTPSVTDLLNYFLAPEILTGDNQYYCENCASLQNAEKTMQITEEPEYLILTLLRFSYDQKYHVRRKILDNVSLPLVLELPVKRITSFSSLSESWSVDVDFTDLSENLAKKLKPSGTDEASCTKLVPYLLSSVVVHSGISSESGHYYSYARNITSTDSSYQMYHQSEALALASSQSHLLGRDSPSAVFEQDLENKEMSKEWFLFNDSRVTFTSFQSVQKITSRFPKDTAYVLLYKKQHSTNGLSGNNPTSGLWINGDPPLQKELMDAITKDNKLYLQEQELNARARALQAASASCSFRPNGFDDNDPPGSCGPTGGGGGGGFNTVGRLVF
Summary of the method: as §1

USP39 = target: T3, USP39 (UniProt Q53GS9)
T3 sequence (whole entry): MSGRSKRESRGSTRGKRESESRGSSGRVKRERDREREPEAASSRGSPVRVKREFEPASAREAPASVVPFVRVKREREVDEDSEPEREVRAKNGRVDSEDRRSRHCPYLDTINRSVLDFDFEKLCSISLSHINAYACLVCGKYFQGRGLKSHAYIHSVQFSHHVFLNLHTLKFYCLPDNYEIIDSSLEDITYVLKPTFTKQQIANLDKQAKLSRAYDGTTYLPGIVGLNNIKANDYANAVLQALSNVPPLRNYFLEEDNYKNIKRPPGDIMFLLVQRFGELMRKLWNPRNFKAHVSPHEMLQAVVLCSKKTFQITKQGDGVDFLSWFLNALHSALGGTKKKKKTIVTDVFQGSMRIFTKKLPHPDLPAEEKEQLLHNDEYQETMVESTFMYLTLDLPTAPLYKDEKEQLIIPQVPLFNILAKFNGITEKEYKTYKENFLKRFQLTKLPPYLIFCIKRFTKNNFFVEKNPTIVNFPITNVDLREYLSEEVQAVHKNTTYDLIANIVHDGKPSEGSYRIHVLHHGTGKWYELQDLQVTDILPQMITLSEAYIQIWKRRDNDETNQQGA
Summary of the method: as §1

USP4 = target: T4, USP4 (UniProt Q13107)
T4 sequence (whole entry): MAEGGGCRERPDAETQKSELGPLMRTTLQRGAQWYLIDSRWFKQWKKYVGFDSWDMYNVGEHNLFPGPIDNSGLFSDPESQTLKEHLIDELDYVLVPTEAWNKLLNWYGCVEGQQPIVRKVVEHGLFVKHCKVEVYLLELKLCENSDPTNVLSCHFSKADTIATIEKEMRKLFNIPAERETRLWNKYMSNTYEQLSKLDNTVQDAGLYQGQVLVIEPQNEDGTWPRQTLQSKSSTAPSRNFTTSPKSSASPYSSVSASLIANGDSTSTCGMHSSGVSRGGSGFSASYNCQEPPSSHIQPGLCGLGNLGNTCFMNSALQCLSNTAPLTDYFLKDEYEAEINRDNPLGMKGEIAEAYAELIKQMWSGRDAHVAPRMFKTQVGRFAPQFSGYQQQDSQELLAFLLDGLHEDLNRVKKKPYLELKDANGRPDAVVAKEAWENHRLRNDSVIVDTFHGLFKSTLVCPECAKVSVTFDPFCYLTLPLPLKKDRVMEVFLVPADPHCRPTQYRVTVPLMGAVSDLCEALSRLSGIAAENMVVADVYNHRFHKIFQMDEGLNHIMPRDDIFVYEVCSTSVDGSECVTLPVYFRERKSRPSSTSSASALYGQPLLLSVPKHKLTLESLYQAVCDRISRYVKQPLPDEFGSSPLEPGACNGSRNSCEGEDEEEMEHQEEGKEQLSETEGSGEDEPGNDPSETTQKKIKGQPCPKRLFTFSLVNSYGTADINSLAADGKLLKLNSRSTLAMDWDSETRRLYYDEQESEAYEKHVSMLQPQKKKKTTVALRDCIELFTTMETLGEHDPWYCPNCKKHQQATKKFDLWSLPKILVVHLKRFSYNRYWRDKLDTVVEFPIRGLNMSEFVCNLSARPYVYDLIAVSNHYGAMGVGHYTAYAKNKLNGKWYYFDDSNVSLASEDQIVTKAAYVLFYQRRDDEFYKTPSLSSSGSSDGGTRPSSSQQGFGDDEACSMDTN
Summary of the method: as §1

Measured: log2 ratio of Biotin-Ahx-Ub-VS probe labelling

Cl.O=C(CN1CCN(C(=O)CCl)CC1)Nc1ccc(F)cc1
inactive: USP34 0.1 | USP36 -0.231 | USP38 -0.043 | USP39 0.0696 | USP4 0.142
